Results from PubChem BioAssay (NCATS).
Results filed as inconclusive are left out. Where a call stands in place of a potency, no number is given. Calls of active or inactive are those of the source. The call rests on the fitted dose curve; in most records, active means well fitted inhibition curve with a large enough effect; inconclusive means small, poorly fitted or top-dose-only effect; inactive means flat fitted curve, though single readings scatter.

test system: WaGa; assay: qHTS assay to identify novel small-molecules to repurpose for Merkel cell carcinoma treatment (AID 1296009); conditions: MCC and control cell lines, CellTiter-Glo viability, 72 h; series mostly up to 46 µM; further: nearly all actives have a fitted effect of over 60% in size
Outline: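 Cell viability measured by CellTiter-Glo following 72 hr compound treatment at 37 degree celsius, with NPC and MIPE libraries tested in 8- and 11-point concentration series.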

SMILES | Potency
Cc1ccc(-c2ccccc2C#N)cc1 | inactive
COC(=O)/C=C(/C)N | inactive
CN1N=C(C(N)=O)CCC1=O | inactive
CC(NC(CCc1ccccc1)C(=O)O)C(=O)N1C(=O)N(C)CC1C(=O)O (stereo unspecified) | inactive
CN(C)CCN1CCN(c2cccc(Cl)c2)C1=O | inactive
Cc1cc(O)c(C)c(C)c1O | inactive
COC(=O)c1cc(Cl)ccc1OC | inactive
COc1ccc(CCC(C)=O)cc1 | inactive
CCCC(=O)Nc1ccc(O)c(C(C)=O)c1 | inactive
Cc1ccc(C(C)OC(=O)C2(C)CCC(C(=O)O)C2(C)C)cc1 (stereo unspecified) | inactive
O=C(C1CCCCC1)N1CC(=O)N2CCCc3ccccc3C2C1 (stereo unspecified) | inactive
O=C(O)/C=C(\CC(=O)O)C(=O)O | inactive
CC(C)(C)C(=O)OCOC(=O)C1N2C(=O)CC2S(=O)(=O)C1(C)C (stereo unspecified) | inactive
Cc1c(N)cccc1C(F)(F)F | inactive
CC(CC(C#N)(c1ccccc1)C(C)C)N(C)C (stereo unspecified) | inactive
CC(C)(C)c1nnc(NS(=O)(=O)c2ccccc2)s1 | inactive

SMILES | Potency
Oc1ccccc1-c1nnco1 | inactive
NS(=O)(=O)c1ccc(N2CCCCS2(=O)=O)cc1 | inactive
Cc1ccc2ccc(Cl)cc2n1 | inactive
Cc1cccc(C)c1NC(=O)c1cc(S(N)(=O)=O)c(Cl)cc1O | inactive
CC(=O)OCC(=O)[C@@]1(O)[C@H](OC(C)=O)C[C@H]2[C@@H]3CCC4=CC(=O)C=C[C@]4(C)[C@@]3(F)[C@@H](O)C[C@@]21C | inactive
CCN(CC)C(=O)C1CN2CCc3cc(OC)c(OC)cc3C2CC1OC(C)=O (stereo unspecified) | inactive
COC(=O)CCCCC(CCSS/C(CCO)=C(\C)N(C=O)Cc1cnc(C)nc1N)SC(C)=O (stereo unspecified) | inactive
COc1ccc(/C(C)=C/C(=O)O)c(OC)c1 | inactive
OC1(c2ccc(Cl)cc2)CCNCC1 | inactive
CCN(CC)CC(=O)Oc1ccc(NC(C)=O)cc1 | inactive
CCCCCC[C@@H](CCC)C(=O)O | inactive
CC(=O)c1ccc(O)c(C(N)=O)c1 | inactive
COC(=O)/C=C\C(=O)OC | inactive
COc1cc(OC)nc(O[C@H](C(=O)O)C(OC)(c2ccccc2)c2ccccc2)n1 | inactive
C[C@H]1C[C@@H]2[C@H]([C@@H](O)C[C@@]3(C)[C@H]2CC[C@]3(O)C(=O)CO)[C@@]2(C)C=CC(=O)C=C12 | inactive
